ELG1 repair inh: qHTS screen for small molecules that inhibit ELG1-dependent DNA repair in human embryonic kidney (HEK293T) cells expressing luciferase-tagged ELG1 | HEK293T ELG1-luciferase reporter, luminescence, 16 h; DNA damage induced by 5-fluorouridine | Potency, µM (doses to about 46.1 µM), hits mostly inhibitors | 2.3% of 330,000 active; further: nearly all actives have a fitted effect of over 55% in size
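Luminescence from the luciferase reporter, measured 30 min after ONE-Glo reagent at room temperature, was the read-out. Beforehand, 2,000 cells per well were exposed for 16 hr at 37 °C to 5-fluorouridine together with compound or vehicle.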
MCF10A rerep: A quantitative high throughput screen for small molecules that induce DNA re-replication in MCF 10a normal breast cells. MCF 10A DNA re-replication, Hoechst nuclear intensity, 48 h. 2.9% of 350,000 active. Potency, µM (titrated, usually from 46.1 µM), usual class: activators; further: nearly all actives have a fitted effect of over 50% in size
SW480 rerep: A quantitative high throughput screen for small molecules that induce DNA re-replication in SW480 colon adenocarcinoma cells. Potency, µM (series often up to 46.1 µM), hits mostly activators. SW480 DNA re-replication, Hoechst DNA content imaging, 48 h. AID 624297, 2012. 1.8% of 340,000 active; further: nearly all actives have a fitted effect of over 55% in size
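Per well, 250 cells were exposed to pinned compound for 48 hr. Nuclear DNA was visualised with Hoechst (40 min, 37 C) and total object intensity recorded by fluorescence scanning.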
KB-V1 MDR tox: qHTS assay for MDR1-selective chemotherapeutics: Primary screen using the drug-selected MDR subline cells KB-V1; KB-V1 MDR cells viability, CellTiter-Glo, 72 h; Potency, µM (titrated, usually from 46.1 µM), actives largely listed as cytotoxic; 3.4% of 400,000 active; further: nearly all actives have a fitted effect of over 60% in size
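Following 72 h at 37 degrees C with compound, KB-V1 cell viability was read by CellTiter-Glo luminescence, medium being phenol-red-free DMEM plus 10% FBS; concentration-response parameters came from normalized, curve-fitted qHTS data.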
KB-3-1 cytotox: qHTS assay for MDR1-selective chemotherapeutics: Primary screen using the parental adenocarcinoma cell KB-3-1; 1.4% of 400,000 active; KB-3-1 viability, CellTiter-Glo ATP luminescence, 72 h; AID 1347075, 2019; Potency, µM (highest dose often 46.1 µM), most hits filed as cytotoxic; further: nearly all actives have a fitted effect of over 60% in size
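Cytotoxicity in the drug-sensitive parental line KB-3-1 was scored as loss of CellTiter-Glo luminescence following 72 h incubation with compound. Values come from curve fitting of normalized concentration-response data.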
A number is an active result; - = inactive; ? = inconclusive; . = no result shown; ! = not active in a repeat. An excerpt weighted towards active compounds, which were near 8.1% of everything screened. The call rests on the fitted dose curve; in most records, active means well fitted curve in the direction sought with a large enough effect; inconclusive means small, poorly fitted or top-dose-only effect, or another doubt; inactive means no such curve, though single readings can be large; an effect the other way counts as inactive or inconclusive.

SMILES	ELG1 repair inh	MCF10A rerep	SW480 rerep	KB-V1 MDR tox	KB-3-1 cytotox
O=C(CCN1CCN(CC(=O)Nc2ccccc2Cl)CC1)Nc1ccccc1F	?	-	-	-	-
O=C(Nc1ncccc1O)c1ccc(S(=O)(=O)Nc2ccccc2)cc1	?	-	-	9.2µM	10.3µM
Cc1cc(C(=O)N=Nc2c(O)n(C(C)C)c3ccccc23)n[nH]1	-	-	-	?	-
O=C(c1ccc(N2CCN(C(=O)c3ccccc3)CC2)cc1)c1cccc(F)c1	?	9.2µM	-	9.2µM	?
Cc1cccc(NC(=O)/C(C#N)=C\c2ccc(C(=O)O)cc2)c1	-	-	-	-	-
COc1ccc(C2NC(=O)N(C)C3=C2C(=O)N(c2ccc(Br)cc2)C3)cc1 (stereo unspecified)	.	.	.	-	-
O=CNCc1nc2ccccc2n1CCCc1ccccc1	-	-	-	-	-
N#Cc1ccc(COC(=O)c2cccnc2Cl)cc1	-	-	-	-	-
Cc1c(C(=O)Nc2ccc3c(c2)OCCO3)sc2nc(-c3ccccc3)cn12	13µM	-	-	12µM	?
N#Cc1c[nH]n2c(=O)c3c(nc12)CCCC3	-	.	.	.	.
Cc1cccc(NC(=O)CN2CCN(CC(=O)Nc3cccc(C)c3)CC2)c1	-	21µM	-	?	-
CC(C)CCNC(=O)c1cn(C)c2ccc(S(=O)(=O)N3CCOCC3)cc2c1=O	.	.	.	-	-
CC1(C)CCCN(Cc2c(O)ccc3c(=O)c(-c4nc5ccccc5s4)c(N)oc23)C1	?	23µM	-	?	?
Cc1ccc2nc(NCCNC(=O)c3ccccc3)c(C#N)cc2c1	?	?	?	-	-
CCOC(=O)c1c(C)nc2sc3c(c2c1-c1ccc(OC)cc1)NC(c1ccccc1)NC3=O (stereo unspecified)	16.4µM	?	-	-	-
CCOC(=O)CSc1ncc(-c2ccc([N+](=O)[O-])cc2)[nH]1	?	-	-	-	-
O=C(Cn1ncc(Cl)c(Cl)c1=O)NC(=O)NC1CCCCC1	?	8.2µM	13µM	?	?
CCN(c1ccc(C)c(C)c1)S(=O)(=O)c1ccc2c(c1)CCN2C(=O)CCC(=O)O	-	21µM	?	-	-
COc1ccc(CCn2c(=N)c(C(=O)NCc3ccco3)cc3c(=O)n4ccccc4nc32)cc1OC	.	-	-	-	-
CC1CCCCC1NC(=O)/C(C#N)=C/c1ccccc1F (stereo unspecified)	25.9µM	14.6µM	?	-	-
CCOc1ccc(CNC(=O)CN2C(=O)C3CCCCN3c3ccc(C(=O)N4CCCC4)cc32)cc1 (stereo unspecified)	.	.	.	-	-
CC1(C)CC(=O)c2cc(C(=O)Nc3ccc(Br)cc3)c(=O)[nH]c2C1	.	.	.	-	-
Cc1cc(C)n(C(=O)/C(C#N)=N\Nc2ccccc2[N+](=O)[O-])n1	-	-	-	-	-
O=C(N/N=C/c1ccc2cccc(OCc3ccccc3)c2n1)c1ccc(Br)cc1	16µM	?	-	?	-
CCCCCCCCN1[C@@H](CC(=O)O)c2ccc(/C=C/C(=O)O)cc2S1(=O)=O	.	.	.	-	-
SMILES	ELG1 repair inh	MCF10A rerep	SW480 rerep	KB-V1 MDR tox	KB-3-1 cytotox
C=CCn1c(SCC(=O)NC)nc2sc3c(c2c1=O)CCC3	?	-	-	2.1µM	-
CC(C)OC(=O)/C(=C\c1ccc2c(c1)c1ccccc1n2C)NC(=O)c1ccccc1	?	?	-	?	-
CC(=O)Nc1cccc(C(=O)OCC(=O)NC(=O)C2CCCCC2)c1	.	.	.	-	-
O=C(c1cc(-c2cccc(Cl)c2)on1)N1CCN(c2ccc(F)cc2)CC1	-	?	-	-	-
Cc1nnnn1/C(=C\c1ccccc1)C(=O)OCC(=O)NC(C)(C)C	16µM	?	?	-	-
Cc1cc2c(cc1C)C(c1cc(Br)ccc1F)CC(=O)N2 (stereo unspecified)	?	7.31µM	?	13µM	8.2µM
COCCNC(=O)c1c(CS(=O)(=O)c2ccccc2)noc1C(=O)NCc1ccccc1	-	-	-	-	-
CC(C)(C)c1ccc(C(=O)N2CC(=O)Nc3ccc(F)cc3C2c2ccc(F)cc2)cc1 (stereo unspecified)	.	.	.	?	18µM
COc1ccc(N2CCN(CCCNC(=O)c3nnc(Cc4ccccc4Cl)o3)CC2)cc1	.	.	.	-	-
NC(=O)c1cccc(-c2ccnc3c2CC(C(=O)NCc2ccccc2)O3)c1 (stereo unspecified)	.	.	.	-	3.66µM
O=C(Nc1nnc(-c2ccco2)o1)c1ccc(Cl)s1	-	-	-	-	?
COc1ccc(/C=C2\C(=O)c3ccccc3OC2c2ccccc2)cc1 (stereo unspecified)	23µM	10µM	?	7.3µM	?
C[C@@H]1CN([C@@H](C)CO)C(=O)c2cc(Br)cnc2O[C@H]1CN(C)C(=O)CN1CCOCC1	.	.	.	-	-
CCc1ccc(N=C2NC(=O)/C(=C/c3ccc(OCC(=O)O)c(OC)c3)S2)cc1	-	-	-	-	-
COc1cccc2c1C(=O)c1c(O)c3c(c(O)c1C2=O)C[C@@](O)(C(C)=O)C[C@@H]3O[C@H]1C[C@H](N)[C@H](O)[C@H](C)O1	3.3µM	-	-	?	0.013µM
